This is one part of a sample in which hits are shown more often than they occur.
ROS inducer – ROS inducers in U2OS cancer cells, primary screen, cell-based, H2DCF-DA fluorescence; 2% of 46,000 active; U2OS ROS induction; ROS induction (% of piperlongumine), % at 10 µM; in the data active means ROS induction above about 79%, passing the limit was not always enough;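 further: 0% = DMSO vehicle median and 100% = reference compound median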
The depositor's hits bear a star.

SMILES	ROS inducer
CCOC(=O)c1ncn2c1CN(C)C(=O)c1cc(F)ccc1-2	-5
Cc1ccc(OCCCn2cncn2)c([N+](=O)[O-])c1	-17
COc1ccc(NC(=O)c2cccnc2C(=O)O)c(OC)c1	-14
C[C@H](CO)N1C[C@H](C)[C@@H](CN(C)Cc2ccc(C(F)(F)F)cc2)Oc2c(NC(=O)Nc3ccc4c(c3)OCO4)cccc2C1=O	92*
C[C@H](CO)N1C[C@H](C)[C@H](CN(C)C)Oc2c(NC(=O)c3ccc(-c4nccs4)cc3)cccc2C1=O	-6
CNC[C@@H]1Oc2ccc(NC(=O)Nc3c(C)noc3C)cc2C(=O)N([C@H](C)CO)C[C@@H]1C	-9
C[C@H](CO)N1C[C@H](C)[C@H](CN(C)Cc2cccc(C(F)(F)F)c2)Oc2ncc(-c3ccccc3)cc2C1=O	47
COc1ccc(CCNC(=O)[C@@]2(Sc3ccc(C)cc3)CC(=O)N(C(C)C)[C@@H]2c2ccc(CO)cc2I)cc1	20
O=C(c1ccccc1Cl)N1CCN(c2ccc([N+](=O)[O-])c(NCc3cccnc3)c2)CC1	79*
C[C@@H]1CCCCO[C@H](CN(C)C(=O)c2ccccc2)[C@@H](C)CN([C@H](C)CO)C(=O)c2cc(NC(=O)NC3CCCCC3)ccc2O1	21
C[C@H](CO)N1C[C@H](C)[C@H](CN(C)Cc2ccc(C(F)(F)F)cc2)Oc2ccc(N(C)C)cc2C1=O	16
C[C@H](CO)N1C[C@H](C)[C@@H](CN(C)S(=O)(=O)c2cccs2)Oc2ccc(N(C)C)cc2C1=O	-2
Cc1ccc(C)c(Cc2c(C)nc3c(C(=O)NC4CC4)cnn3c2C)c1	26
C[C@@H]1CCCCO[C@H](CN(C)C(=O)Nc2ccc3c(c2)OCO3)[C@@H](C)CN([C@H](C)CO)C(=O)c2cc(NC(=O)CCC(F)(F)F)ccc2O1	-6
COc1ccc(S(=O)(=O)N(C)C[C@@H]2Oc3ncc(C#Cc4ccc(OC)c(OC)c4)cc3C(=O)N([C@H](C)CO)C[C@@H]2C)cc1	62
C[C@H]1CN([C@@H](C)CO)C(=O)c2cccc(NC(=O)Nc3ccc4c(c3)OCO4)c2O[C@@H]1CN(C)Cc1ccc(C(=O)Nc2ccccc2N)cc1	123*
CCCc1c(C(=O)O)cc2c(c1O)C(=O)c1c(O)cccc1C2=O	-6
Cc1ccc2nc(Nc3ccccc3)nc(-c3ccccc3)c2c1	55
C[C@H](CO)N1C[C@H](C)[C@@H](CN(C)C(=O)Nc2ccc(N3CCCCC3)cc2)OCc2cnnn2CCCC1=O	1
C[C@@H]1CN([C@H](C)CO)C(=O)Cc2cc(NS(=O)(=O)c3ccccc3)ccc2O[C@@H]1CN(C)Cc1ccc(Oc2ccccc2)cc1	63
C[C@H](CO)N1C[C@H](C)[C@H](CN(C)S(=O)(=O)c2ccc(F)cc2)Oc2ccc(NC(=O)Nc3cccc4ccccc34)cc2CC1=O	24
C[C@@H]1CN([C@@H](C)CO)C(=O)Cc2cc(NC(=O)Nc3ccccc3)ccc2O[C@@H]1CN(C)CC1CC1	3
O=C(Cn1cc(SCc2ccccc2)c2ccccc21)N1CCCC1	1
Cc1ccc(-c2nn3c(C)nnc3c3ccccc23)cc1S(=O)(=O)NCc1ccco1	125*
COc1ccc(-c2cc3cc(OC)c(OC)cc3c(Cc3ccccc3)n2)cc1	155*
SMILES	ROS inducer
CC(C)(C)Nc1nc(Cl)nc(N(C#N)CN2C(=O)c3ccccc3S2(=O)=O)n1	94*
C=Cn1cnc2c1c(=O)n(C)c(=O)n2C	0
Cc1cc(C(=O)Nc2cccc3c2O[C@H](CN(C)Cc2ccc(C(F)(F)F)cc2)[C@H](C)CN([C@@H](C)CO)C3=O)n(C)n1	-13
C[C@@H]1CN([C@H](C)CO)C(=O)Cc2cc(NC(=O)Nc3ccc4c(c3)OCO4)ccc2O[C@@H]1CN(C)CC1CCCCC1	4
CC(NC(=O)C1CCN(C(=O)c2cc3sccc3n2Cc2ccc(F)cc2)CC1)c1ccccc1 (centres undefined)	4
C[C@@H]1CCCCO[C@H](CN(C)S(=O)(=O)c2ccc(F)cc2)[C@@H](C)CN([C@H](C)CO)C(=O)c2cc(NC(=O)Nc3ccccc3)ccc2O1	16
CSc1scc2c1-c1nc(SCC(=O)C(C)(C)C)ncc1CC2	34
Cc1ccc(S(=O)(=O)Nc2ccc3c(c2)CC(=O)N([C@H](C)CO)C[C@H](C)[C@H](CN(C)S(=O)(=O)c2ccc(C)cc2)O3)cc1	19
Cn1c(SCCCN2C(=O)c3cccc4cccc(c34)C2=O)nnc1-c1cccs1	38
C=C1C(=O)O[C@H]2C1CCC(C)=C1C(=O)C=C(C)[C@@]12O (some centres undefined)	69
C[C@H]1CN([C@@H](C)CO)C(=O)c2cc(NC(=O)Nc3cccc4ccccc34)ccc2O[C@H]1CN(C)Cc1ccc2c(c1)OCO2	6
COC(=O)c1cccc(C(=O)Nc2ccc(F)cc2)n1	6
COc1cccc(CN(C)C[C@H]2OCc3cnnn3CCCC(=O)N([C@@H](C)CO)C[C@H]2C)c1	125*
Cc1ccc(S(=O)(=O)N2CCN(Cc3cccc(OCCO)c3)CC2)cc1	-4
COCCOC(=O)N1C(=O)[C@@]2(c3cc(C#CCCO)ccc31)[C@H](C(=O)N1CCN(c3ncccn3)CC1)[C@H]1C(=O)O[C@H](c3ccccc3)[C@H](c3ccccc3)N1[C@@H]2c1ccccc1OCCO	166*
O=C(Nc1nc(-c2ccccc2)cs1)c1ccc(S(=O)(=O)N2CCCCC2)cc1	40
C=C(C)C(=O)O[C@H]1[C@H]2C(=C)C(=O)O[C@@H]2C[C@@H](C)[C@@H]2O[C@@H]2C(=O)[C@](C)(O)[C@@H]1OC(=O)C(=C)C	29
C[C@@H]1CN([C@H](C)CO)C(=O)c2cccc(NC(=O)Nc3ccc(F)cc3)c2O[C@H]1CN(C)Cc1ccc2c(c1)OCO2	87*
C[C@H]1CN([C@@H](C)CO)C(=O)Cc2cc(NS(=O)(=O)c3ccc(F)cc3)ccc2O[C@H]1CN(C)C(=O)Nc1ccc(C(F)(F)F)cc1	37
Cc1ccc(S(=O)(=O)N(C)C[C@H]2Oc3ccc(NC(=O)Nc4ccccc4)cc3CC(=O)N([C@@H](C)CO)C[C@@H]2C)cc1	123*
COCCOC(=O)N1C(=O)[C@@]2(c3ccccc31)[C@H](C(=O)N1CCc3cc(OC)c(OC)cc3C1)[C@H]1C(=O)O[C@H](c3ccccc3)[C@H](c3ccccc3)N1[C@@H]2c1ccc(O)cc1	185*
CCn1c2c(c3cc(C4CCCCC4)ccc31)CCC/C2=N\O	3
Cc1ccc(-c2cc(C(F)F)n3ncc(C(=O)NCCN4CCOCC4)c3n2)cc1	27
COc1ccc(Nc2nc(N)nc(CSc3nccn3C)n2)cc1	-16
C[C@H]1CN([C@@H](C)CO)C(=O)Cc2cc(NS(=O)(=O)c3ccccc3)ccc2O[C@H]1CN(C)Cc1ccc(Oc2ccccc2)cc1	17
COc1ccc(CN(C)C[C@H]2Oc3ccc(NC(=O)NC(C)C)cc3C(=O)N([C@H](C)CO)C[C@@H]2C)cc1	19
COc1ccc(-c2cnc3c(c2)C(=O)N([C@H](C)CO)C[C@H](C)[C@H](CN(C)Cc2cccc(C(F)(F)F)c2)O3)cc1	110*
O=C(CSc1nnc2scc(-c3ccccc3)n12)Nc1nsc(-c2ccc(Cl)cc2)n1	-8
COc1ccc(NC(=O)Nc2ccc3c(c2)C(=O)N([C@H](C)CO)C[C@H](C)[C@H](CN(C)C(=O)Nc2ccccc2)OCCCC[C@@H](C)O3)cc1	17
Cc1ccc(S(=O)(=O)N(C)C[C@@H]2Oc3ccc(NC(=O)Nc4ccccc4)cc3CC(=O)N([C@H](C)CO)C[C@H]2C)cc1	14

Bioassay records as filed in PubChem BioAssay.
